# Laboratory results taken from the supplement of paper PMC8728848.
# Shown is part of a subset that was picked to be rich in the strongest signals.
# Key:
# Test in all cases: glycan array binding signal (z-score within array); higher = stronger binding
# Conditions in all cases: glycan notation: IUPAC condensed, linker removed
# [1] = target: Fuc(a1-2)Gal(b1-3)[Fuc(a1-4)]GlcNAc(b1-3)[Fuc(a1-3)[Gal(b1-4)]GlcNAc(b1-6)]Gal(b1-4)Glc
# How it was run: (§1)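 The binding signal is a Z-score computed within each array and averaged over linkers. Arrays of the same protein sequence at different concentrations or buffers were also averaged together. Data originate from 3228 arrays in the Consortium for Functional Glycomics database, kept only where the protein sequence was available.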
# [2] = target: Fuc(a1-2)Gal(b1-4)GlcNAc6S
# How it was run: as §1
# Fuc(a1-2)[Gal(a1-3)]Gal = target: Fuc(a1-2)[Gal(a1-3)]Gal
# How it was run: as §1
# [3] = target: Fuc(a1-3)[Gal(b1-4)]GlcNAc(b1-2)Man(a1-3)[Fuc(a1-3)[Gal(b1-4)]GlcNAc(b1-2)Man(a1-6)]Man(b1-4)GlcNAc(b1-4)GlcNAc
# How it was run: as §1
# [4] = target: Gal(a1-3)Gal(b1-4)[Fuc(a1-3)]GlcNAc(b1-2)Man(a1-3)[Gal(a1-3)Gal(b1-4)[Fuc(a1-3)]GlcNAc(b1-2)Man(a1-6)]Man(b1-4)GlcNAc(b1-4)GlcNAc
# How it was run: as §1
# [5] = target: Gal(a1-4)Gal(b1-4)GlcNAc(b1-2)Man(a1-3)[Gal(a1-4)Gal(b1-4)GlcNAc(b1-2)Man(a1-6)]Man(b1-4)GlcNAc(b1-4)GlcNAc
# How it was run: as §1
# Gal(b1-3)Gal = target: Gal(b1-3)Gal
# How it was run: as §1
# [6] = target: Gal(b1-3)GalNAc(a1-3)[Fuc(a1-2)]Gal(b1-4)Glc
# How it was run: as §1
# [7] = target: Gal(b1-3)GlcNAc(b1-2)Man(a1-3)[Gal(b1-3)GlcNAc(b1-2)Man(a1-6)]Man(b1-4)GlcNAc(b1-4)GlcNAc
# How it was run: as §1
# [8] = target: Gal(b1-3)GlcNAc(b1-3)Gal(b1-4)Glc
# How it was run: as §1
# [9] = target: Gal(b1-4)GlcNAc(b1-2)Man(a1-3)[Man(a1-6)]Man(b1-4)GlcNAc(b1-4)GlcNAc
# How it was run: as §1
# [10] = target: Gal(b1-4)GlcNAc(b1-2)[Gal(b1-4)GlcNAc(b1-4)]Man(a1-3)[Gal(b1-4)GlcNAc(b1-2)Man(a1-6)]Man(b1-4)GlcNAc(b1-4)GlcNAc
# How it was run: as §1
# Gal6S(b1-4)Glc6S = target: Gal6S(b1-4)Glc6S
# How it was run: as §1
# GlcNAc(b1-3)Gal = target: GlcNAc(b1-3)Gal
# How it was run: as §1
# [11] = target: Man(a1-2)Man(a1-2)Man(a1-3)Man
# How it was run: as §1
# [12] = target: Man(a1-2)Man(a1-2)Man(a1-6)[Man(a1-3)]Man
# How it was run: as §1
# Man(a1-2)Man(a1-3)Man = target: Man(a1-2)Man(a1-3)Man
# How it was run: as §1
# [13] = target: Man(a1-2)Man(a1-3)[Man(a1-2)Man(a1-6)]Man
# How it was run: as §1
# [14] = target: Man(a1-2)Man(a1-3)[Man(a1-2)Man(a1-6)]Man(a1-6)[Man(a1-2)Man(a1-2)Man(a1-3)]Man
# How it was run: as §1
# [15] = target: Man(a1-2)Man(a1-6)[Man(a1-3)]Man(a1-6)[Man(a1-2)Man(a1-2)Man(a1-3)]Man
# How it was run: as §1
# Man(a1-3)[Man(a1-6)]Man = target: Man(a1-3)[Man(a1-6)]Man
# How it was run: as §1
# [16] = target: Man(a1-3)[Man(a1-6)]Man(b1-4)GlcNAc(b1-4)GlcNAc
# How it was run: as §1
# [17] = target: Neu5Ac(a2-3)Gal(b1-3)[Fuc(a1-4)]GlcNAc
# How it was run: as §1
# [18] = target: Neu5Ac(a2-3)Gal(b1-4)GlcNAc
# How it was run: as §1
# [19] = target: Neu5Ac(a2-3)Gal(b1-4)[Fuc(a1-3)]GlcNAc(b1-3)Gal
# How it was run: as §1
# [20] = target: Neu5Ac(a2-3)[GalNAc(b1-4)]Gal(b1-4)Glc
# How it was run: as §1
# [21] = target: Neu5Ac(a2-6)Gal(b1-4)GlcNAc(b1-2)Man(a1-6)Man(b1-4)GlcNAc(b1-4)GlcNAc
# How it was run: as §1
# [22] = target: Neu5Ac(a2-6)Gal(b1-4)GlcNAc(b1-3)Gal(b1-4)GlcNAc(b1-3)Gal(b1-4)GlcNAc
# How it was run: as §1
# [23] = target: Neu5Ac(b2-6)Gal(b1-4)GlcNAc
# How it was run: as §1
# [24] = target: Neu5Gc(a2-3)Gal(b1-3)[Fuc(a1-4)]GlcNAc
# How it was run: as §1
# [25] = target: Neu5Gc(a2-3)Gal(b1-4)[Fuc(a1-3)]GlcNAc
# How it was run: as §1
binder,measurement,setting,value
"ZG-16 (Homo sapiens), O60844 (protein) IQARSSSYSGEYGSGGGKRFSHSGNQLDGPITALRVRVNTYYIVGLQVRYGKVWSDYVGGRNGDLEEIFLHPGESVIQVSGKYKWYLKKLVFVTDKGRYLSFGKDSGTSFNAVPLHPNTVLRFISGRSGSLIDAIGLHWDVYPTSCSRCSRGSDDDDKAEPRGPTIKPCPPCKCPAPNLLGGPSVFIFPPKIKDVLMISLSPIVTCVVVDVSEDDPDVQISWFVNNVEVHTAQTQTHREDYNSTLRVVSALPIQHQDWMSGKEFKCKVNNKDLPAPIERTISKPKGSVRAPQVYVLPPPEEEMTKKQVTLTCMVTDFMPEDIYVEWTNNGKTELNYKNTEPVLDSDGSYFMYSKLRVEKKNWVERNSYSCSVVHEGLHNHHTTKSFSRTPGKRTYHHHHHHARKLTR",glycan array binding signal (z-score),[1],-0.196
same,glycan array binding signal (z-score),[2],-0.185
same,glycan array binding signal (z-score),Fuc(a1-2)[Gal(a1-3)]Gal,-0.217
same,glycan array binding signal (z-score),[3],0.273
same,glycan array binding signal (z-score),[4],-0.158
same,glycan array binding signal (z-score),[5],-0.205
same,glycan array binding signal (z-score),Gal(b1-3)Gal,-0.222
same,glycan array binding signal (z-score),[6],-0.193
same,glycan array binding signal (z-score),[7],-0.189
same,glycan array binding signal (z-score),[8],-0.226
same,glycan array binding signal (z-score),[9],-0.146
same,glycan array binding signal (z-score),[10],-0.166
same,glycan array binding signal (z-score),Gal6S(b1-4)Glc6S,-0.16
same,glycan array binding signal (z-score),GlcNAc(b1-3)Gal,-0.231
same,glycan array binding signal (z-score),[11],8.34
same,glycan array binding signal (z-score),[12],5.61
same,glycan array binding signal (z-score),Man(a1-2)Man(a1-3)Man,9.52
same,glycan array binding signal (z-score),[13],3.69
same,glycan array binding signal (z-score),[14],1.94
same,glycan array binding signal (z-score),[15],5.95
same,glycan array binding signal (z-score),Man(a1-3)[Man(a1-6)]Man,4.25
same,glycan array binding signal (z-score),[16],-0.183
same,glycan array binding signal (z-score),[17],-0.202
same,glycan array binding signal (z-score),[18],-0.209
same,glycan array binding signal (z-score),[19],-0.127
same,glycan array binding signal (z-score),[20],-0.21
same,glycan array binding signal (z-score),[21],-0.209
same,glycan array binding signal (z-score),[22],-0.182
same,glycan array binding signal (z-score),[23],-0.221
same,glycan array binding signal (z-score),[24],-0.132
same,glycan array binding signal (z-score),[25],-0.11
